Hit rate of the full screen: of about 350,000 compounds, about 7,000 (2%) were called active. Cut-off read from the data, not from the text of the source: active = activation above about 40%; inconclusive = no clear call, values can overlap the other calls; inactive = below that. The list comes from a sample in which actives are over-represented; it also holds similar structures and randomly drawn compounds.

The nature of the assay: raisers of Bmi1 knock-in reporter signal – mouse ES cells, Bmi1 luciferase knock-in, single point, esBAF inhibitor project, primary screen (AID 602393).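 Note: 0% = median of the plate's neutral control wells and 100% = double that signal; a rise in the Bmi1 reporter signal indicates esBAF inhibition.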 To be noted: 24 h, at 12.5 µM, stronger effect = higher value, 100% = twice the neutral-well signal.
For the compound `O=C(CN1CCOCC1)N[C@@H]1CC[C@@H](CCNC(=O)C2CCCCC2)O[C@@H]1CO`, the reporter increase is 0.276% (inactive).
`Cc1nc2ccccc2c(-c2ccccc2)c1C(=O)c1ccccc1`: the reporter increase is -1.09% (inactive).
The same measure for `O=[N+]([O-])c1ccc2c(c1)Nc1nc3ccccc3nc1N2`: 47.3% (active).
As to `Brc1ccccc1C1N=C(c2ccccc2)NO1` (stereo unspecified), the reporter increase was 54.3% (active).
For the compound `COc1cc2ccccc2cc1C(=O)Nc1ccccc1C`, the reporter increase is 71.4% (active).
For `O=C(Cc1ccc(Cl)cc1)NC(=S)Nc1ccccc1O`, the reporter increase was 2.82% (inactive).
Turning to `CO[C@@H]1CN(C)C(=O)c2cc(NS(=O)(=O)Cc3ccccc3)ccc2OC[C@H](C)NC[C@H]1C`, the reporter increase is -0.575% (inactive).
Turning to `Cc1ccc(NC(=O)c2ccco2)cc1`, the reporter increase is 58.7% (active).
The same measure for `COc1ccc2nc(N3C(=O)C(O)=C(C(=O)c4ccco4)C3c3ccco3)sc2c1` (stereo unspecified): -10.8% (inactive); for `COc1ccc(NS(=O)(=O)c2ccc3oc(SCC(N)=O)nc3c2)cc1`: 4.52% (inactive); for `CS(=O)(=O)N1CCc2cc(C(=O)Nc3ccccc3Br)ccc21`: 34.7% (inactive).
For `O=C(C[C@@H]1C=C[C@@H](NC(=O)c2ccc3c(c2)OCO3)[C@H](CO)O1)NC1Cc2ccccc2C1`, the reporter increase was 4.12% (inactive).
The same measure for `CC(C)N(C(=O)[C@H]1C[C@H](CC(=O)NCCC2=CCCCC2)C(=O)N2CCc3c([nH]c4cc(CCC(=O)N(C)C)ccc34)[C@]12C)C(C)C`: 5.79% (inactive).
The same measure for `COc1cccc(NC(=O)C[C@@H]2CC[C@@H]3[C@H](COc4ccc(NC(=O)C5CCOCC5)cc4C(=O)N3C)O2)c1`: 1.18% (inactive); for `CCOC(=O)c1c(C)nc2c(c1C)c(=O)oc1ccccc12`: 43.1% (active); for `Cc1ccccc1C(=O)NC(=S)NC1CC1`: 19.1% (inactive).
In the case of `CCCN(C)C[C@H]1Oc2ncc(C#CC3CCCCC3)cc2C(=O)N([C@H](C)CO)C[C@@H]1C`, the reporter increase was -4.47% (inactive).
In the case of `COc1ccc(CN(C)C[C@H]2OCCCC[C@@H](C)Oc3ccc(NS(C)(=O)=O)cc3C(=O)N([C@@H](C)CO)C[C@H]2C)cc1`, the reporter increase was -3.35% (inactive).
Regarding `O=C(C[C@H]1CC[C@H]2[C@@H](COC[C@@H](O)CN2C(=O)c2ccc3c(c2)OCO3)O1)NC1Cc2ccccc2C1`, the reporter increase is -0.266% (inactive).
On to `Cc1ccc(NC(=O)COc2ccc(/C=N\NC(=O)c3cccnc3)cc2)cc1C`, for which the reporter increase was 1.32% (inactive).
Take `COc1ccc(C(=O)NC2=NCCS2)c(OC)c1`: the reporter increase is -5.27% (inactive).
Regarding `CCC(=O)N(C)C[C@H]1Oc2cc(C#CC3CC3)ccc2S(=O)(=O)N([C@@H](C)CO)C[C@@H]1C`, the reporter increase is -1.51% (inactive).
In the case of `FC(F)(F)Oc1ccc(NC(=S)NCc2ccccc2)cc1`, the reporter increase is -1.5% (inactive).
Regarding `O=C(NCc1ccccc1)c1onc(CSc2nc3ccccc3[nH]2)c1C(=O)NCc1ccccc1`, the reporter increase is -3.03% (inactive).
On to `O=C(C[C@H]1C[C@@H]2c3cc(NC(=O)CC4CC4)ccc3O[C@@H]2[C@H](CO)O1)NCc1ccccn1`, for which the reporter increase is 0.771% (inactive).
The same measure for `Cc1ccc(-c2noc(C3CCCN(C(=O)c4cccc(Cl)c4)C3)n2)o1` (stereo unspecified): 46.6% (active); for `CC(=O)Nc1ccc(C(=O)CSc2nc3ccc(C)cc3[nH]2)cc1`: 1.14% (inactive); for `C[C@H](O)C#Cc1cnc2c(c1)C(=O)N([C@@H](C)CO)C[C@H](C)[C@H](CN(C)C(=O)c1ccccc1)O2`: -2.39% (inactive).
Take `O=C(Cc1ccccn1)c1ccc(O)cc1O`: the reporter increase is 7.66% (inactive).
For the compound `CCCC(=O)N1c2ccc(-c3csc(N)n3)cc2CC1C` (stereo unspecified), the reporter increase is 41.3% (active).
For `O=C(O)CSc1nnc(-c2ccc3c(c2)OCO3)n1-c1ccccc1`, the reporter increase was 19.1% (inactive).
`COc1ccc(-c2ccc([C@@H]3[C@@H](CO)N4CCCCN(C(=O)NC(C)C)C[C@H]34)cc2)cc1`: the reporter increase is -0.595% (inactive).
Turning to `COc1cccc(NC(=O)COc2cccnc2[N+](=O)[O-])c1`, the reporter increase is 20% (inactive).
On to `O=C(Nc1cccc2ccccc12)NC1CC1`, for which the reporter increase was -6.94% (inactive).
As for `COc1ccc(C(=O)CCC(=O)Nc2cccnc2)c(OC)c1`, the figure is -1.7% (inactive); as for `Cc1cccc(NC(=O)Cc2ccc(Br)cc2)n1`, 44.9% (active).
Turning to `Cc1cccc(CSc2ccc(-c3cccs3)nn2)c1`, the reporter increase was 50.5% (active).
Turning to `COc1ccc(CNC(=O)C[C@H]2CC[C@@H]3[C@H](COc4ccc(NC(=O)C5CC5)cc4C(=O)N3C)O2)cc1`, the reporter increase is -1.53% (inactive).
Regarding `COc1cccc(NC(=O)CSc2nnc(-c3cccnc3)o2)c1`, the reporter increase is 13.3% (inactive).
As for `COc1ccc(OCc2ccc(-c3nc4ccccc4c(=O)n3N)o2)cc1`, the reporter increase is 54.8% (active).
The same measure for `CNC[C@H]1Oc2ccc(NS(=O)(=O)c3ccccc3)cc2CC(=O)N([C@H](C)CO)C[C@@H]1C`: -1.73% (inactive).
`Cn1nnc2cc(C(=O)NCCC3=CCCCC3)ccc21`: the reporter increase was -7.14% (inactive).
As for `Cc1ccc(C(=O)Nc2ccc3c(c2)OCO3)cc1S(=O)(=O)N1CCCCC1`, the reporter increase was 57% (active).
As for `C[C@@H]1CN([C@@H](C)CO)C(=O)c2cc(-c3cccnc3)cnc2O[C@H]1CN(C)Cc1ccc(-c2ccccc2)cc1`, the figure is -1.47% (inactive).
The same measure for `CC(=O)c1cccc(NC(=S)N2CCCC2)c1`: 3.72% (inactive); for `C/C=C/c1ccc2c(c1)O[C@H](CN(C)C(=O)CN(C)C)[C@H](C)CN([C@@H](C)CO)S2(=O)=O`: 0.684% (inactive); for `CCC(=O)N(C)C[C@@H]1Oc2ncc(/C=C/c3ccccc3)cc2C(=O)N([C@@H](C)CO)C[C@H]1C`: -3.12% (inactive).
As for `Cn1cnc(S(=O)(=O)N2C[C@@H](O)COC[C@@H]3O[C@H](CC(=O)NCc4ccc(F)cc4)CC[C@H]32)c1`, the figure is -4.57% (inactive).
For the compound `CC(=O)N1[C@@H](CO)[C@@H]2c3ccccc3N(S(=O)(=O)c3ccccc3)C[C@@H]21`, the reporter increase was 0.543% (inactive).
As to `CNC[C@H]1OCCCC[C@H](C)Oc2ccc(NS(C)(=O)=O)cc2C(=O)N([C@@H](C)CO)C[C@H]1C`, the reporter increase was 3.58% (inactive).
On to `CCn1c(SCC(=O)N(C)C2CCS(=O)(=O)C2)nnc1-c1cccs1` (stereo unspecified), for which the reporter increase was -1.83% (inactive).

The values are drawn from PubChem BioAssay AID602393 (Broad Institute, 2012).
